# Hits are enriched below; roughly 9.2% of the tested compounds scored in any of these assays.
# NPC1 prom act = qHTS Assay for NPC1 Promoter Activators; Huh7 NPC1 promoter luciferase reporter, 24 h; Potency, µM (titrated, usually from 9.22 µM), for inactives: at the top dose activation, most hits filed as activators; hit rate 2.4% among 320,000; AID 485313, 2010; note: % of control where 0% means no effect; nearly all actives have a fitted effect of over 60% in size
#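 Luminescence read-out of NPC1 promoter-driven luciferase in stably transfected Huh7 cells; compounds delivered in DMSO and left 24 h at 37C, 5% CO2, qHTS titration format.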
# FLuc counter = qHTS profiling assay for firefly luciferase inhibitor/activator using purifed enzyme and Km concentrations of substrates (counterscreen for miR-21 project) | Potency, µM (series often up to 57.5 µM), inactives show top-dose activity change, negative = inhibition, usual class: inhibitors | purified FLuc, Km substrates, luminescence inhibition | hit rate 6.9% among 360,000 | Luciferin 4-monooxygenase (Photinus pyralis), P08659 | AID 588342, 2011;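 note: plate controls were vehicle for no effect and reference inhibitor for full effect; nearly all actives have a fitted effect of over 55% in size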
# Target sequence (P08659 whole entry, looked up): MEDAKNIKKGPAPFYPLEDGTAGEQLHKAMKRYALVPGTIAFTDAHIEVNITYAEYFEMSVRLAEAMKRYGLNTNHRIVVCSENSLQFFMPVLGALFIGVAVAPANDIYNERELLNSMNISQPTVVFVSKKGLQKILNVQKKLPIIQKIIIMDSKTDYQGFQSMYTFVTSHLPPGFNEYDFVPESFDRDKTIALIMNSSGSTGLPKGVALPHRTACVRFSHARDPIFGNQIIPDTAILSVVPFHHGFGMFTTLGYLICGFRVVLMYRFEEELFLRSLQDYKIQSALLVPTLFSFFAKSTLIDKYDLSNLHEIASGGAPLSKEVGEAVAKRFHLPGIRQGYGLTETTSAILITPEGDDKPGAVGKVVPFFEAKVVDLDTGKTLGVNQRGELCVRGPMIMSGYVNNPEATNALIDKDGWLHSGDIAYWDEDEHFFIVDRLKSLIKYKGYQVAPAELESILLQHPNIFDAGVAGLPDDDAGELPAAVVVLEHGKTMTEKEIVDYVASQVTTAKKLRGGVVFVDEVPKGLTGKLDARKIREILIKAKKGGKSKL
#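 Purified P. pyralis luciferase, 10 nM final, with Km-level 10 uM D-luciferin and 10 uM ATP in 50 mM Tris acetate pH 7.5, 10 mM Mg acetate, 0.01% Tween-20, 0.05% BSA; 6-point qHTS titration about 60 µM downward; luminescence read.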
# ELG1 repair inh = qHTS screen for small molecules that inhibit ELG1-dependent DNA repair in human embryonic kidney (HEK293T) cells expressing luciferase-tagged ELG1 | HEK293T ELG1-luciferase reporter, luminescence, 16 h; DNA damage induced by 5-fluorouridine | Potency, µM (highest dose often 46.1 µM), for the others: top-dose activity change, negative = inhibition, actives largely listed as inhibitors | hit rate 2.3% among 330,000; note: % is set by controls: 0 for no effect and ±100 for the full control effect; nearly all actives have a fitted effect of over 55% in size
#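 5-Fluorouridine DNA damage + compound/DMSO, 2,000 cells/well, 16 h, 37 °C/5% CO2. ONE-Glo, 30 min RT, luminescence. Readout = decrease in reporter signal.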
# SMN2 splice enh = qHTS Assay for Enhancers of SMN2 Splice Variant Expression; HEK293 SMN2-luciferase splicing reporter, luminescence, 30-36 h; Potency, µM (doses to about 46.1 µM), without a hit: top-dose activity change, positive = activation, most hits filed as activators; hit rate 2.8% among 210,000; note: % of control where 0% means no effect; nearly all actives have a fitted effect of over 55% in size
#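 HEK293 cells carry an SMN2 […]–luciferase reporter in which exon 7 inclusion puts luciferase in frame. Cells were plated 10-12 h before compound addition, then incubated 30-36 h at 37C. ONE-Glo luminescence was read; sodium butyrate at 4.5 mM final served as control.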
# ELG1 genotoxic = qHTS screen for small molecules that induce genotoxicity in human embryonic kidney (HEK293T) cells expressing luciferase-tagged ELG1 | Potency, µM (doses to about 46 µM), for the others: at the highest dose activity change, positive = activation, actives largely listed as activators | AID 504466, 2011 | hit rate 1.3% among 330,000 | HEK293T ELG1-luciferase reporter, luminescence, 16 h; note: % of control where 0% means no effect; nearly all actives have a fitted effect of over 60% in size
#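 Screening used a luciferase reporter fused to human ELG1 in HEK293T cells. Luminescence was read on a CCD plate imager after 16 hr exposure and 30 min ONE-Glo incubation.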
# Rab9 prom act = qHTS Assay for Rab9 Promoter Activators. Huh7 Rab9 promoter-luciferase reporter, luminescence, 24 h. Potency, µM (series often up to 9.22 µM), without a hit: at the highest dose activation, negative = inhibition, hits mostly activators. hit rate 2.8% among 320,000; note: % of control where 0% means no effect; nearly all actives have a fitted effect of over 60% in size
#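 Steps: seed 1500 Huh7 Rab9-luc cells per well, rest 2 h at 37 °C; add compound in DMSO; incubate 24 h; add luciferase reagent, 10 min ambient; read luminescence.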
# An asterisk follows results filed as active; ? = inconclusive; / = no result shown. Calls come from the whole dose curve; as a rule, active = well fitted curve in the direction sought with a large enough effect; inconclusive = small, poorly fitted or top-dose-only effect, or another doubt; inactive = no such curve, though single readings can be large; an effect the other way counts as inactive or inconclusive. Potency is the fitted concentration of half-maximal effect.
SMILES,NPC1 prom act,FLuc counter,ELG1 repair inh,SMN2 splice enh,ELG1 genotoxic,Rab9 prom act
COc1ccccc1NS(=O)(=O)c1cccc(NC(=O)Nc2ccccc2)c1,-2.3%,?,?,-29.0%,-5.2%,-0.3%
O=c1oc(-c2cccc([N+](=O)[O-])c2)nc2ccccc12,14.5%,?,17.8%,/,5.4%,17.5%
COc1ccc(CNC(=O)Nc2ccc(OC)cc2)cc1,-0.6%,-1.7%,13.5%,29.5%,14.6%,-3.7%
COc1ccc(C(CC(=O)NCc2ccccc2)N2Cc3ccccc3C2=O)cc1 (stereo not given),/,7.7%,/,/,/,/
CCC(=O)N1c2ccc(S(=O)(=O)CCC(=O)NCc3ccc(OC)cc3)cc2CC1C (stereo not given),/,-10.5%,/,-15.0%,/,/
CC1CCC/C(=C\Nc2ccc(O)cc2)C1=O (stereo not given),2.3%,21.3µM*,?,-10.5%,18.4µM*,?
N#CC1=C(N)NC(SCC(=O)c2ccc(Br)cc2)=C(C#N)C12CCCCC2,-2.2%,-0.2%,?,-27.6%,-10.0%,-12.9%
CCN(CC)CCNC(=O)c1cc2c(-c3cccc(OC)c3)nn(C)c2s1,1.3%,2.8%,?,-68.7%,5.3%,-10.4%
Cc1cc2nc(C3CCCN(C(=S)Nc4ccccc4)C3)[nH]c2cc1C (stereo not given),-0.7%,?,17.9%,2.2%,3.9%,-3.2%
CC(C)(C)c1ccc(-c2noc(-c3ccno3)n2)cc1,1.26µM*,1.9µM*,?,/,?,1.41µM*
Cc1cn2c(=O)cc(COC(=O)c3cccc(NC(=O)COc4ccccc4Cl)c3)nc2s1,/,4.78µM*,/,/,/,/
CCOc1ccc(NC(=O)CN2C(=O)CSC(C)C2=O)cc1 (stereo not given),-1.4%,16.9µM*,-17.8%,9.0%,-2.2%,-1.5%
CCOC(=O)C1CCCN(C(=O)/C=C/c2ccc(Cl)cc2)C1 (stereo not given),0.2%,-20.0%,4.0%,-5.8%,-1.2%,3.2%
COc1ccc(/C=C/c2ccncc2)c2ccccc12,/,-5.7%,/,3.4%,/,/
Cc1c(O)ccc2c(CN3CCN(C/C=C/c4ccccc4)CC3)cc(=O)oc12,-0.5%,4.3%,18.3µM*,/,-1.8%,-5.6%
CCc1c(C)sc(NC(=O)c2cc(C)on2)c1C#N,?,12µM*,?,26.1%,?,?
Cc1cccnc1Sc1c([N+](=O)[O-])ncn1C,-27.0%,-2.3%,10.3%,-10.8%,-3.0%,-1.5%
CCCn1cc(S(=O)(=O)c2ccc(CC)cc2)c(=O)c2cc(F)c(N3CCN(C)CC3)cc21,/,1.3%,/,/,/,/
Cc1cc(C(=O)CSC(C)c2nc3ccccc3c(=O)[nH]2)c(C)n1C (stereo not given),-14.8%,-0.6%,-4.9%,-20.0%,-0.6%,-5.6%
O=C(CNC(=O)c1cccs1)Nc1cccc(S(=O)(=O)N2CCOCC2)c1,0.9%,-5.5%,3.6%,/,0.1%,1.2%
c1ccc(Nc2nc3ccccc3o2)cc1,2µM*,3.01µM*,?,?,1.84µM*,2.51µM*
Cc1cc(C(=O)CSc2ncccn2)c(C)n1-c1cccc(F)c1,3.55µM*,2.39µM*,?,?,10.3µM*,1.41µM*
CCN1C(=O)/C(=C/c2cnn(CC)c2C)SC1=S,0.7%,?,?,-4.4%,?,1.0%
CCCCCCCCCCCCCCC(C(=O)OC)C(O)(CC(=O)OC)C(=O)OC (stereo not given),/,/,/,0.3%,/,/
Cc1ccc2nc(SCC(=O)c3ccc(O)cc3O)[nH]c2c1,?,8.49µM*,?,/,?,3.16µM*
SMILES,NPC1 prom act,FLuc counter,ELG1 repair inh,SMN2 splice enh,ELG1 genotoxic,Rab9 prom act
Cn1cc(Cl)c(-c2nc3ccccc3[nH]2)n1,2.51µM*,16.9µM*,?,15.8µM*,10.3µM*,3.55µM*
O=C(C1CCCCC1)N(Cc1cccnc1)c1nc2ccc(F)cc2s1,/,-10.3%,/,/,/,/
COc1cc(NC(=O)c2cccc3c2C(=O)N(Cc2cccnc2)C3)cc(OC)c1OC,-6.1%,0.5%,9.2µM*,?,-0.2%,-8.3%
Cc1cccc(C)c1NC(=O)Cn1nnc(S(=O)(=O)c2ccccc2)c1N,/,-0.9%,/,6.1%,/,/
COc1ccc(S(=O)(=O)N2CCCCC2)cc1NC(=O)CSc1ncnc2ccccc12,-9.8%,8.49µM*,?,-45.1%,-6.1%,-46.7%
CC1CN(c2nc3c(c(=O)n(Cc4ccc(Cl)c(Cl)c4)c(=O)n3C)n2C)CC(C)O1 (stereo not given),-4.3%,8.9%,?,-37.4%,-20.3%,-0.6%
Fc1cccc(/C=N/Nc2nncc3ccccc23)c1,0.316µM*,0.601µM*,?,/,0.731µM*,?
Cc1ccc(-c2nc(-c3ccccc3)no2)c(Cl)c1,2.82µM*,0.0849µM*,?,-29.9%,0.259µM*,3.98µM*
O=C(CSc1nnc2c(n1)[nH]c1ccc(S(=O)(=O)N3CCOCC3)cc12)Nc1ccccc1Cl,-3.3%,2.2%,-20.6%,-15.1%,-11.0%,-0.7%
Cc1ccccc1C(=O)O/N=C(\N)c1ccc([N+](=O)[O-])cc1,?,19µM*,?,/,?,?
COc1ccc(CNc2nc(NCc3ccc(OC)c(OC)c3)n(C(=O)c3cccs3)n2)cc1OC,-3.4%,10.7µM*,?,-1.7%,-2.8%,-0.6%
CSc1ccc(CSCC(=O)N2CCN(S(=O)(=O)c3ccc(C)cc3C)CC2)cc1,1.1%,6.0%,10µM*,/,-5.3%,-11.6%

# Source: PubChem BioAssay (National Center for Advancing Translational Sciences (NCATS))
